Compound activity as filed in PubChem BioAssay.
The list is not random: actives were taken first. Their share in the collection is about 18%.
DT40 TDP1 no CPT: qHTS for Inhibitors of human tyrosyl-DNA phosphodiesterase 1 (TDP1): qHTS in cells in absence of CPT. DT40 Tdp1-/- hTDP1 cells, no CPT, ATP luminescence, 48 h. Potency, µM (series often up to 46.2 µM), actives largely listed as inhibitors. actives 15% (n = 420,000); further: nearly all actives have a fitted effect of over 55% in size
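Growth kinetics read by CellTiter-Glo luminescence after ≥48 hr at 37 °C. Cells: DT40 Tdp1-/- stably carrying human TDP1, 400 per well, compound exposure in the absence of CPT (DMSO vehicle).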
HepG2 tox: HepG2 cytotoxicity, counter-screen for TGF-b inhibitors; HepG2 CAGA-GFP viability, ATP luminescence, 18 h; Potency, µM (series often up to 46.1 µM), most hits filed as cytotoxic; actives 0.76% (n = 410,000); AID 588856
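CellTiter-Glo luminescence gave cytotoxicity after 18 hours at 37 degrees C. The cells were HepG2 CAGA-GFP in 1% FBS DMEM, stimulated with 500 pg/mL TGF-beta after compound addition. %Activity was normalised to no-cell wells (complete cell-killing) and DMSO (no toxicity), and curves were fitted and classified.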
IL-1B inflam inh: blocks inflammasome-driven IL-1 beta release | THP-1 LPS/ATP IL-1B secretion, AlphaLISA, 16 h; active compounds read low | activity change, % at 57.5 µM | actives 4.7% (n = 360,000) | AID 743279; in the data active means activity change below about -50%; inconclusive means mostly about -30% to -49%
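Secreted IL-1B measured by AlphaLISA bead assay after 16 h compound exposure of THP-1 cells; compounds (final up to 57.5 uM) added 1 h before LPS (250 ng/mL) and ATP (1.25 mM) stimulation; lower signal means less secretion.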
TDP1 inh: inhibitors of human tyrosyl-DNA phosphodiesterase TDP1. Q9NUW8. recombinant TDP1, AlphaScreen DNA substrate cleavage. Potency, µM (titrated, usually from 130 µM), usual class: inhibitors. actives 0.28% (n = 350,000). AID 485290; further: nearly all actives have a fitted effect of over 40% in size
Target sequence (Q9NUW8 whole entry, looked up): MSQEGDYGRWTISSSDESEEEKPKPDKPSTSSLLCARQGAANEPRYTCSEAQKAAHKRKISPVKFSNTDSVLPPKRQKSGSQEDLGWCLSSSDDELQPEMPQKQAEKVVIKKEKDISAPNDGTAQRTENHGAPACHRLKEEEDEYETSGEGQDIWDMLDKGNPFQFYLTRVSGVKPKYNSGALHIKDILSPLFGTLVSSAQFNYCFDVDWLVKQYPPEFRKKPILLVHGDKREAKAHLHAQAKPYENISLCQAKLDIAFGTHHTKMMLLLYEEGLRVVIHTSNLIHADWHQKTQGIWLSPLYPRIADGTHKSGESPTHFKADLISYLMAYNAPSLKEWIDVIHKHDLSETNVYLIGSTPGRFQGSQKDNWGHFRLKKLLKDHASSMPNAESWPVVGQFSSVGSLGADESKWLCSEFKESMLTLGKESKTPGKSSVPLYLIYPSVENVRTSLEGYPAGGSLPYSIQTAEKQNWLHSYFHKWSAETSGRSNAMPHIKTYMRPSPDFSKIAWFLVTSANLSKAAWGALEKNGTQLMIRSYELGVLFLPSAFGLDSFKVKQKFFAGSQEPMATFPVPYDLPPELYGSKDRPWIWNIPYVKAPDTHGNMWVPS
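Tdp1 1 nM final; 15 min RT w/ cpd; substrate 15 nM, 5 min; beads 10 ug/ml, 10 min; AlphaScreen read. Neg ctrl: no enzyme.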
TDP1 cell CPT: growth inhibition of DT40 Tdp1-/-;hTDP1 cells with camptothecin (screen for TDP1 inhibitors); actives 12% (n = 420,000); Potency, µM (top dose mostly 46.2 µM), most hits filed as inhibitors; chicken DT40 Tdp1-/-;hTDP1 cells + 20 nM CPT, ATP luminescence, 48 h; further: nearly all actives have a fitted effect of over 55% in size
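Chicken DT40 Tdp1-/- cells complemented with human TDP1, 400 cells/well, exposed to compounds plus 20 nM camptothecin for at least 48 h at 37 C; viability read as ATP content by CellTiter-Glo luminescence.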
TGFb inhibitor: inhibitors of TGF-b signaling. AID 588855. Potency, µM (highest dose often 46.1 µM), actives largely listed as inhibitors. HepG2 CAGA-GFP TGF-b/SMAD3 reporter, GFP fluorescence, 18 h; TGF-beta stimulated, 500 pg/mL final. actives 1.2% (n = 410,000); further: nearly all actives have a fitted effect of over 65% in size
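Inhibition of TGF-beta-driven CAGA-GFP reporter expression in HEPG2 cells is measured by cellular GFP fluorescence after 18 h stimulation with 500 pg/mL recombinant TGF-beta in 1% FBS medium at 37 degrees C.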
Each line names hits and unclear results; the compound was inactive in the other large screens. Unless noted, the call rests on the fitted dose curve; in most records, active means well fitted curve in the direction sought with a large enough effect; inconclusive means small, poorly fitted or top-dose-only effect, or another doubt; inactive means no such curve, though single readings can be large; an effect the other way counts as inactive or inconclusive.

CCOc1ccc(CN(C)CC(=O)Nc2ccccc2C(=O)NC2CC2)cc1	DT40 TDP1 no CPT inconclusive, TDP1 cell CPT inconclusive
O=C(Nc1ccc(Cc2ccncc2)cc1)c1cccc([N+](=O)[O-])c1	DT40 TDP1 no CPT inconclusive, TDP1 cell CPT inconclusive, TGFb inhibitor inconclusive
Cc1cc(Oc2ccccc2)nc(NCc2ccccc2)n1	DT40 TDP1 no CPT 21µM, TDP1 cell CPT 12µM
CC(C)CCOc1ccccc1C(N)=O	DT40 TDP1 no CPT inconclusive
CC(=O)c1ccc(S(=O)(=O)N2CCN(C(=O)c3ccc(-n4nc(C)c(Cl)c4C)cc3)CC2)cc1	DT40 TDP1 no CPT 13µM, TDP1 cell CPT 16.4µM
O=C(C1CCCN(S(=O)(=O)c2cccs2)C1)N1CCN(c2ccccc2F)CC1 (stereo not given)	DT40 TDP1 no CPT 15µM, TDP1 cell CPT 23µM, TGFb inhibitor inconclusive (no result: IL-1B inflam inh)
COC(=O)c1ccc(Cn2c(=O)cc(C(F)(F)F)c3c(C)nn(C)c32)cc1	DT40 TDP1 no CPT 15µM, TDP1 cell CPT inconclusive (no result: IL-1B inflam inh)
CCN(Cc1ccccc1)S(=O)(=O)c1ccc(C(=O)Nc2nnc(-c3ccccc3OC)o2)cc1	DT40 TDP1 no CPT 8.2µM, TDP1 cell CPT 11.6µM
Cc1ccc(-c2nnc(NC(=O)CCS(=O)(=O)c3ccc(F)cc3)o2)c(C)c1	none
COc1ccccc1OCCNC(=O)c1ccc(C)o1	none
Cc1ccc(C(=O)NNC(=O)CSc2nnc3c(n2)[nH]c2ccc(C)cc23)cc1	DT40 TDP1 no CPT 18µM, TDP1 cell CPT inconclusive
CCOC(=O)N1CCN(S(=O)(=O)c2ccc(C)c(C)c2)CC1	DT40 TDP1 no CPT inconclusive, TDP1 cell CPT inconclusive
COc1ccc(-c2nc3cnc(OC)nc3n(C)c2=O)cc1	none (no result: HepG2 tox, IL-1B inflam inh, TDP1 inh, TGFb inhibitor)
CC(C)(C)NC(=O)NC(=O)CN1CCN(c2ncc(C(F)(F)F)cc2Cl)CC1	DT40 TDP1 no CPT 18.4µM, TDP1 cell CPT inconclusive
O=C(Nc1cc(C(F)(F)F)ccc1N1CCOCC1)C1Cc2ccccc2CN1C(=O)c1ccco1 (stereo not given)	DT40 TDP1 no CPT inconclusive, TDP1 cell CPT 16µM
c1ccc(C2c3[nH]c4ccccc4c3CCN2Cc2cccn2-c2ccccn2)nc1 (stereo not given)	DT40 TDP1 no CPT inconclusive, TDP1 cell CPT inconclusive
COc1ccc(CCN2C(=O)N(c3cccc(C)c3)C(=O)C2CC(=O)Nc2ccccc2)cc1OC (stereo not given)	DT40 TDP1 no CPT inconclusive, TDP1 cell CPT 23.1µM (no result: IL-1B inflam inh)
Cc1cc(N/N=C/c2ccc3c(c2)OCO3)nc2ccccc12	DT40 TDP1 no CPT 26µM, HepG2 tox 20µM, TDP1 cell CPT inconclusive
CCOc1ccc(S(=O)(=O)N2CCC(C(=O)N3CCN(c4ccccc4F)CC3)CC2)cc1C	DT40 TDP1 no CPT 29.1µM, TDP1 cell CPT 23.1µM, TGFb inhibitor inconclusive
C[C@H]1CN([C@@H](C)CO)C(=O)CCCn2cc(nn2)CO[C@@H]1CN(C)C(=O)Nc1ccc(-c2cccs2)cc1	none (no result: TDP1 inh)
CNC(=O)Cn1nc(C)c(S(=O)(=O)N2CCOCC2)c1C	none
COc1ccc(C(O)(c2ccccc2OC)C(CN2CCOCC2)c2ccccc2)cc1 (stereo not given)	DT40 TDP1 no CPT inconclusive, TDP1 cell CPT inconclusive
O=C(COC(=O)c1ccccc1O)NCC1COc2ccccc2O1 (stereo not given)	DT40 TDP1 no CPT inconclusive, TGFb inhibitor inconclusive
CCN1CCN(C(=O)CS(=O)(=O)Cc2nc(-c3cccc(OC)c3)oc2C)CC1	none
Cc1c(C(=O)NCc2ccc(F)cc2)oc2ccc(S(=O)(=O)N3CCCCC3)cc12	DT40 TDP1 no CPT inconclusive, TDP1 cell CPT 23µM, TGFb inhibitor inconclusive (no result: IL-1B inflam inh)
COc1cc(NC(=O)Nc2nc(C(N)C3CCCCC3)cs2)cc(OC)c1OC (stereo not given)	DT40 TDP1 no CPT 23µM, HepG2 tox 11µM, TDP1 cell CPT 16µM, TGFb inhibitor inconclusive (no result: TDP1 inh)
COc1cc(Cl)c(C)cc1NC(=O)Cn1ncc2c(=O)oc3ccccc3c21	none (no result: IL-1B inflam inh)
O=C(CCNc1ccc(Cc2ccncc2)cc1)c1ccc([N+](=O)[O-])cc1	DT40 TDP1 no CPT inconclusive, TDP1 cell CPT 23µM, TGFb inhibitor inconclusive
Cc1ccc(NS(=O)(=O)c2ccc(-c3csc(C)n3)s2)c(C)c1	DT40 TDP1 no CPT 16µM, TDP1 cell CPT inconclusive, TGFb inhibitor inconclusive
COc1cc2c(cc1OC)CN(C(=O)CSc1ccc(F)cc1)CC2	DT40 TDP1 no CPT inconclusive, TDP1 cell CPT inconclusive
C[C@H](CO)N1C[C@H](C)[C@@H](CN(C)C(=O)Nc2ccc(C(F)(F)F)cc2)Oc2ccc(NS(=O)(=O)c3cn(C)cn3)cc2C1=O	none
COc1cc2c(cc1OC)CN(C(=O)Cc1ccccc1)CC2	none (no result: TDP1 inh)
Cc1cc(-c2csc(N)n2)c(C)n1CCc1ccccc1	DT40 TDP1 no CPT inconclusive, TDP1 cell CPT 23µM
Cc1cc(N2CCN(C(=O)c3ccco3)CC2)n2ncnc2n1	none
CCCS(=O)(=O)N1CC(=O)N(c2cccc(F)c2)C(C)(C(=O)NC2CCCCCC2)C1 (stereo not given)	none (no result: IL-1B inflam inh)
O=C1CCCN2N=C(SCC(=O)Nc3ccc(Cl)cc3)SC2=N1	none
